Only some compounds are listed: those with a hit (about 3.5% of all), similar ones and a draw of the others.
FadD28 binding: blocks FadD28 binding to the bisubstrate probe | inhibition, % at 12.5 µM | fluorescence polarization | hit rate 0.22% among 360,000 | AID 588549; in the data active = inhibition above about 8.5%, passing the limit was not always enough
Mtb UGM inh: Mtb UDP-galactopyranose mutase inhibition | P9WIQ1 | purified UGM, fluorescence polarization probe displacement | inhibition, % at 10 µM | hit rate 0.06% among 320,000; in the data active = inhibition above about 10%, passing the limit was not always enough
GDH-TPI counter-1: GDH-TPI coupled enzyme inhibition counter-screen; GDH-TPI coupled enzyme counterscreen, NADH absorbance; inhibition, % at 4.8 µM; hit rate 1.2% among 360,000; in the data active = inhibition above about 30%
Rv3671c inh: inhibitors of M. tuberculosis serine protease Rv3671c | P9WHR9 | inhibition, % at 5.96 µM | hit rate 0.048% among 320,000; in the data active = inhibition above about 38%;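 note: extracellular domain of Rv3671c used as enzyme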
Mtb hypoxia rep: Mtb hypoxia fluorescent reporter inhibition; M. tuberculosis hypoxia-regulated fluorescent reporter, fluorescence; fluorescence inhibition, % (concentration not given with the values); hit rate 0.1% among 300,000; in the data active = fluorescence inhibition mostly above about 23%, no sharp cut-off; inactive = mostly below about 17%
Mtb FBA inh: inhibitors of M. tuberculosis fructose-bisphosphate aldolase; P9WQA3; inhibition, % at 1 µM; hit rate 2.3% among 360,000; AID 588726; purified M. tuberculosis FBA, fluorescence read-out
Target sequence (P9WQA3 whole entry, looked up): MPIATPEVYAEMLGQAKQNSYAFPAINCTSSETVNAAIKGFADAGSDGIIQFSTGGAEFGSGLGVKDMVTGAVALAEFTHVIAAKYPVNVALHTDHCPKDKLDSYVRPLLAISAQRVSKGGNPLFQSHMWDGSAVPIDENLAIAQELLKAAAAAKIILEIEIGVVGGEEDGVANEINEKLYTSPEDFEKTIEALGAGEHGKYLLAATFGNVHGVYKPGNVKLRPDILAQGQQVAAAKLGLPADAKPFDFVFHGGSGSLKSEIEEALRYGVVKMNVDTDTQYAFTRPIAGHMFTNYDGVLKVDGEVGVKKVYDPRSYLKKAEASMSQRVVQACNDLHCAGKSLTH
Mtb FBA inh conf: Mtb FBA inhibition, confirmed | shares compounds with Mtb FBA inh | inhibition, % at 1 µM | AID 651616 | purified M. tuberculosis FBA, fluorescence read-out | hit rate 78% among 5,600
GDH-TPI counter-2: counter-screen for M. tuberculosis FBA inhibitors: GDH-TPI coupled enzyme inhibition; AID 652141; hit rate 81% among 5,600; inhibition, % at 1 µM; GDH-TPI coupled enzyme counterscreen, fluorescence; shares compounds with Mtb FBA inh; in the data active = inhibition above about 10%
A number is an active result; n = inactive; x = not tested or not shown; + = active, no number. Cut-off read from the data, not from the text of the source, unless noted: active = inhibition above about 27%; inactive = the rest.

SMILES | FadD28 binding | Mtb UGM inh | GDH-TPI counter-1 | Rv3671c inh | Mtb hypoxia rep | Mtb FBA inh | Mtb FBA inh conf | GDH-TPI counter-2
COc1ccc(C=NNC(=O)c2[nH]c(C)c(C(=O)NN=Cc3ccc(OC)cc3)c2C)cc1 | x | x | x | x | n | x | x | x
CC(C)C(C(=O)N1CCNCC1)n1cc(CCO)nn1 (configuration not stated) | x | x | x | x | n | x | x | x
CC(C)n1cc(C(=O)N(CC(=O)NC2CCCC2)Cc2ccccc2)cn1 | n | n | n | n | n | n | x | x
Cc1[nH]c2ccc(F)cc2c(=O)c1SC(F)(F)C(F)C(F)(F)F (configuration not stated) | n | n | n | n | n | n | x | x
CS(=O)(=O)c1nc(-c2cccs2)cc(C(F)(F)F)n1 | x | n | x | n | x | x | x | x
COc1ccc(-c2nc3nc(SC)nn3cc2C)cc1F | n | n | n | n | n | n | x | x
Cc1noc(C)c1NC(=O)N(C)CC1Oc2ccc(NC(=O)NC(C)C)cc2C(=O)N(C(C)CO)CC1C (configuration not stated) | x | x | x | x | n | x | x | x
C=CCOc1ccc(C=NNC(=O)C(C)Sc2ccccn2)cc1OC (configuration not stated) | x | x | x | x | n | x | x | x
CCOc1ccc2oc(-c3ccccc3)c(C(=O)N(C)C)c2c1 | n | n | n | n | n | 49.7 | n | n
CCOC(=O)Nc1nnc(/C=C/c2ccc(OC)cc2)s1 | n | n | 36 | n | n | 33 | n | n
NC(=O)C(=O)NN=Cc1c(F)c(F)c(F)c(F)c1F | x | x | x | x | n | x | x | x
Cc1ccc(C=Nn2c(=O)c(C(C)(C)C)nn3cnnc23)cc1 | x | x | x | x | n | x | x | x
CCCCn1c(NC(C)=O)c(C#N)c2nc3ccccc3nc21 | n | n | n | n | n | 59 | 96 | 77
COC(=O)C1=CN(C)C=C(C(=O)OC)C1c1ccc(O)c(OC)c1 | n | n | n | n | n | n | x | x
CC1=CC(=NOS(=O)(=O)c2ccccc2)C=CC1=O | x | x | x | x | n | x | x | x
COc1ccc(NC(=O)Nc2ccc3c(c2)C(=O)N(C(C)CO)CC(C)C(CN(C)C(=O)Nc2ccc4c(c2)OCO4)O3)cc1 (configuration not stated) | x | x | x | x | n | x | x | x
CC(C)OCCOc1ccc2oc(-c3ccco3)cc(=O)c2c1 | n | n | n | n | n | 77 | n | n
N#Cc1c(N)n(CCNC(=O)c2ccccc2)c2nc3ccccc3nc12 | n | n | n | n | n | 98 | + | +
COc1ccc(-c2nc3ncnn3cc2C)cc1F | n | n | n | n | n | 73 | + | +
CCS(=O)(=O)NCCc1csc(-c2ccc(OC)c(OC)c2)n1 | n | n | n | n | n | 55 | n | n
CCOC(=O)CN1C(=O)NC(c2ccc(Br)cc2)C(C(C)=O)=C1C (configuration not stated) | x | x | x | x | n | x | x | x
OCCOCCNc1ncnc2sc(-c3ccccc3)cc12 | n | n | n | n | x | 32.1 | n | 14.8
CCOC(=O)NN1C(=O)c2ccccc2NC1(C)C | n | n | n | n | n | 104 | 136 | 112
CCOc1ccc(Nc2oc(-c3cccs3)nc2C#N)cc1 | n | n | n | n | n | n | x | x
O=C(NNC(=O)c1cc2cc3ccccc3nc2s1)c1cccc(Cl)c1 | n | n | n | n | x | n | x | x
SMILES | FadD28 binding | Mtb UGM inh | GDH-TPI counter-1 | Rv3671c inh | Mtb hypoxia rep | Mtb FBA inh | Mtb FBA inh conf | GDH-TPI counter-2
O=C(NN=Cc1ccccn1)c1cccc(NC(=O)c2ccccc2Cl)c1 | x | x | x | x | n | x | x | x
CCOc1ccc2cc(C(=O)NCc3ccccc3)c(=N)oc2c1 | x | n | n | n | n | 40.9 | 52.7 | 35.2
CC1COC(=O)C(NC(=O)OCC2c3ccccc3-c3ccccc32)CC=CCC(CC(=O)NCCO)C(=O)N1 (configuration not stated) | x | x | x | x | n | x | x | x
Cc1cc(C)c(-c2cc(C(F)(F)F)no2)c(=O)[nH]1 | n | n | n | n | n | 30 | + | 147
CC(C)(C)c1cc(NCCCn2ccnc2)n2ncc(-c3ccc(Cl)cc3)c2n1 | n | n | n | n | n | 61 | 60 | 41
Cc1ccc2cc3cc(C(=O)NCCCN4CCc5ccccc5C4)oc3nc2c1 | n | n | 35 | n | x | 70 | 184 | 134
Cc1ccc2c(N)c(C)ccc2c1 | n | n | n | n | x | 48.9 | n | n
COC(=O)c1cc(C#N)c(N2CC(C)OC(C)C2)nc1C (configuration not stated) | n | n | n | n | n | 35 | 65 | 44
Cc1nn(C)cc1/C=C/C(=O)c1cccs1 | n | n | n | n | n | n | x | x
O=C(NCC1CCCO1)c1ccccc1 (configuration not stated) | n | n | n | n | n | n | x | x
S=C1NCC(CC2CCCCC2)N1CC1CCCCC1 (configuration not stated) | x | x | x | x | n | x | x | x
Cc1ccc2nc(-c3ccc(NC(=O)CNC4CC4)cc3)sc2c1 | n | x | n | x | n | 27.7 | 48.1 | 39.0
NC1=NCC(Cc2ccc(O)cc2)N1CCC12CC3CC(CC(C3)C1)C2 (configuration not stated) | x | x | x | x | n | x | x | x
COc1ccc2nc(Nc3ccccc3OC)sc2c1 | n | n | n | n | n | n | x | x
COc1cccc(C(O)c2ncc(-c3cccc4ccccc34)[nH]2)c1 (configuration not stated) | n | x | n | x | x | 47.8 | 56.0 | 46.6
CCOC(=O)CNC(=O)c1ccc2[nH]c3ccccc3c2c1 | n | n | n | n | n | 60 | n | n
COc1ccc(-c2ccc3nnc(SCC(=O)NCC4CCCO4)n3n2)cc1 (configuration not stated) | n | n | n | n | n | 34 | 172 | 120
O=c1cc(-c2ccco2)oc2ccccc12 | n | x | n | x | n | 86 | n | n
CC(C)C=NNC(=O)CCCCC(=O)NN=CC(C)C | x | x | x | x | n | x | x | x
CN(C)c1nc(-c2cccs2)cc(C(F)(F)F)c1C#N | n | n | n | n | n | 35 | n | n
O=C(N/N=C/c1ccc(N2CCOCC2)cc1)C1COc2ccccc2O1 (configuration not stated) | n | n | n | n | x | 38 | 44 | 41
O=C(NCc1ccco1)c1ccc2c(c1)N(Cc1ccccc1)CCS2 | n | n | n | n | n | 51 | 115 | 82
O=C(NC(Cc1ccccc1)C(=O)O)C(=Cc1ccco1)NC(=O)c1ccco1 (configuration not stated) | x | x | x | x | n | x | x | x
CCc1ccccc1NC(=O)COc1ccc2oc(-c3ccc(OC)cc3)cc(=O)c2c1 | n | n | n | n | n | 35 | 75 | 52
N=c1c(C(=O)NCCN2CCOCC2)cc2c(=O)n3ccccc3nc2n1Cc1ccc(F)cc1 | n | n | n | n | n | 40.3 | 102.8 | 80.7
COc1cccc(-c2nc(C(=O)NCCCN3CCOCC3)cc3c2[nH]c2ccccc23)c1 | n | n | n | n | x | 38 | n | n

Source: PubChem BioAssay
